Shown are actives, neighbours in structure and some others; about 3.9% of the full set was active somewhere.
ALR H2O2 inh: blocks human ALR sulfhydryl oxidase activity. purified ALR, DTT oxidation, H2O2 HRP-luminol luminescence. inhibition, % (test concentration not listed). 290,000 tested, 3.8% active;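 active = mean replicate inhibition above about 79%, with every replicate also reaching it, limit read from the data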
Target sequence (P55789 whole entry, looked up): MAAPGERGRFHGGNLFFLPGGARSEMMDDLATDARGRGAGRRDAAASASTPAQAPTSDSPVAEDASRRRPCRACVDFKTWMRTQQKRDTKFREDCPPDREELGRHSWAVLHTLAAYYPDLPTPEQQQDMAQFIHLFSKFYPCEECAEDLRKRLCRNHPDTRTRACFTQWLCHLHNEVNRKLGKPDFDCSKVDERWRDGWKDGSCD
Cardio protect: protects H9c2 cardiomyocytes from peroxide injury; 360,000 tested, 0.63% active; protection from H2O2 cell death, % at 20 µM; H2O2 injury protection, ATPLite, 2 h; AID 588492;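 active = compounds giving at least 50% protection of heart cells from peroxide-induced death in the single-dose screen, raw or plate-pattern-corrected value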;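 also: 0% = DMSO wells with peroxide and 100% = DMSO wells without peroxide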
NTR1 agonist: agonists of human neurotensin receptor NTR1 | activation, % at 20 µM | AID 493036 | 330,000 tested, 0.17% active | NTR1-U2OS beta-arrestin-GFP spot imaging, agonist mode | P30989;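 active = activation at or above 40% of the spot to cytoplasm intensity ratio, with at least 20 cells analyzed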;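 also: 0% = DMSO without peptide and 100% = 100 nM NTR1 peptide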
UBC9 SUMO inh: inhibitors of human SUMOylation (UBC9) | P63279 | HTRF SUMOylation assay, SAE1/SAE2 + UBC9, in vitro | inhibition, % at 35 µM | 290,000 tested, 0.36% active | AID 2006; in the data active = inhibition above about 50%, passing the limit was not always enough
Target sequence (P63279 whole entry, looked up): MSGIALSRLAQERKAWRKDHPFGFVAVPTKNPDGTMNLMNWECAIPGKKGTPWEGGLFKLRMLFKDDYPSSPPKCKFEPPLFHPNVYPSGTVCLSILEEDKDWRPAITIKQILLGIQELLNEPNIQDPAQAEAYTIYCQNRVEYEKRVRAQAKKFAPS
Starred values were filed as active, the others as inactive; ? = inconclusive; . = not tested or not shown.

SMILES	ALR H2O2 inh	Cardio protect	NTR1 agonist	UBC9 SUMO inh
Cc1ccc2nc3c(nc2c1C)C(O)=C3O	?	-2	0	13
Cc1ccc(/C=N/Nc2cccc(C(=O)O)c2)s1	98*	0	1	7
COc1ccc(N2C(=O)CC(Sc3n[nH]c(-c4ccccc4)n3)C2=O)cc1 (configuration not stated)	99*	-20	0	2
Cn1ccnc1SCC(=O)c1ccc2ccccc2c1	99*	-1	0	25
O=C1CCCN1CCC(=O)N1CCCC(Nc2ccc(F)c(F)c2)C1 (configuration not stated)	18	4	-1	12
Cc1nc(N2CCOCC2)c2c(C)c(C(=O)Nc3ccccc3C(F)(F)F)sc2n1	-1	3	4	13
CN(C)c1ccc(C2OC(=O)C3(CCCC3)C(=O)C2(C)C)cc1 (configuration not stated)	94*	-7	1	21
COc1ccc(S(=O)(=O)n2nc(OC(=O)c3ccco3)cc2N)cc1	97*	18	1	6
CCC(=O)Nc1nnc(SCC(=O)Nc2cccc(Cl)c2)s1	-1	-3	1	-9
O=C(c1ccco1)N1CCN(Cc2nnc(-c3ccccc3F)o2)CC1	.	2	-1	-7
Cc1cc(=O)[nH]c(SCC(=O)Nc2ccc(N3CCCCC3)cc2)n1	92*	-3	2	.
CC(=O)NCC(=O)OC(C)C(=O)Nc1ccc(C(C)=O)cc1 (configuration not stated)	-27	0	-2	16
CCCCCN(C(=O)NC(=O)NCCCC)S(C)(=O)=O	-4	-4	1	16
Cc1cnc(SCCc2ccncc2)nc1C	99*	.	-1	-9
Cc1ccc(-c2sc(-c3cccnc3)nc2CC(=O)O)cc1	99*	2	1	9
COc1ccc(O)c(/C=C(\C#N)C(=O)Nc2cccnc2)c1	98*	-4	-1	14
O=C1CCCC2=C1C(c1cccs1)n1nc(SCc3ccccc3F)nc1N2 (configuration not stated)	.	24	-2	14
Cc1cc(C)nc(SCc2cc(=O)c(OC(=O)c3ccco3)co2)n1	21	25	0	13
COc1cc2nc(C3CCC3)nc(N3CCN(c4ccccn4)CC3)c2cc1OC	-6	60*	19	-3
COc1cc(-c2ccc3oc(-c4ccsc4)cc(=O)c3c2)cc(OC)c1OC	-1	56*	7	.
Cc1nc(-n2[nH]c3c(c2=O)CCCC3)[nH]c(=O)c1Cc1ccccc1	6	70*	1	31
COc1c(O)cc2oc(-c3ccc(O)cc3)cc(=O)c2c1O	94*	-7	1	0
Cn1c(=O)c2c(ncn2CCCC(=N)N2CCOCC2)n(C)c1=O	1	1	-2	8
CC1CCN(CC(=O)Nc2ccc(N3CCCCCC3)cc2)CC1	98*	-5	1	8
O=C1C=CC(=O)N1c1ccc(Nc2ccccc2)cc1	.	-6	.	.
SMILES	ALR H2O2 inh	Cardio protect	NTR1 agonist	UBC9 SUMO inh
COc1ccc(C)cc1Nc1c2c(nc3ccccc13)CCC2	?	-13	6	14
O=C(O)/C=C\c1cn(-c2ccccc2)nc1-c1cc2ccccc2o1	64	2	1	59*
CCOC(=O)c1nnn(-c2nc(OC)nc(N3CCCCC3)n2)c1-c1ccccc1	.	.	.	-18
COc1cc(OC)c(-c2c3cc(O)c(=O)cc-3oc3cc(O)c(O)cc23)cc1OC	?	6	2	80*
COc1ccc(-c2nc(CS(=O)CC(=O)NCc3ccc4c(c3)OCO4)c(C)o2)cc1 (configuration not stated)	99*	-7	-2	3
O=S(=O)(c1ccc(Oc2ccc(S(=O)(=O)N(CCO)CCO)cc2)cc1)N(CCO)CCO	-9	1	0	16
O=C(CCSc1ccc(Cl)cc1)N1CCN(c2ccc(O)cc2)CC1	100*	-8	1	7
C=CC[C@@H](CC(=O)N[C@H](CO)Cc1ccccc1)C(=O)N[C@H](COC(=O)[C@@H](CC=C)CC(=O)OC(C)(C)C)Cc1c[nH]c2ccccc12	5	-4	13	.
OCCN(CCO)CC(O)CN(c1ccccc1)c1ccccc1 (configuration not stated)	99*	5	0	8
COC(=O)/C(=C(O)\C=C\c1ccccc1[N+](=O)[O-])c1nc2ccccc2[nH]1	.	68*	7	16
NNC(=O)c1cc2c(s1)CCCCCC2	.	9	1	3
Cc1ccccc1-c1nc(CS(=O)CC(=O)NC2CCCC2)c(C)o1 (configuration not stated)	99*	-5	1	7
CCN(CC(=O)Nc1ccc(OC)cc1)C(=O)c1cc(-c2cccs2)nn1-c1ccccc1	-11	69*	4	.
COc1nc(-c2ccc(Cl)cc2)ccc1-c1noc(-c2ccco2)n1	-4	-4	0	12
CC(C)(C)c1ccc(NC(=O)COC(=O)c2ccc(CN3CCCC3=O)cc2)cc1	-2	-10	0	.
CCn1c(SCC(=O)Nc2ccc(OC)c(OC)c2)nc2c(c1=O)SCC2	99*	4	0	12
COc1cccc(/C=C2\Oc3cc(OCC(=O)N4Cc5ccccc5C[C@H]4C(=O)O)ccc3C2=O)c1	99*	-2	0	22
C[C@H](CO)N1C[C@H](C)[C@@H](CN(C)S(=O)(=O)c2ccc(F)cc2)Oc2ccc(NS(=O)(=O)c3ccc(F)cc3)cc2C1=O	-5	7	7	.
Cc1ccccc1S(=O)(=O)/N=C(/Nc1nc2ccccc2s1)c1ccccc1	51	-22	3	.
COc1ccc(NC(=O)CN(C)S(=O)(=O)c2ccc3c(c2)n(C)c(=O)c(=O)n3C)cc1	2	1	0	11
Cc1ccc(S(=O)(=O)NC(=O)c2cc(C)n(-c3ccc(N(C)C)cc3)c2C)cc1	95*	-4	0	-11
COc1ccc(C(=O)N2CCCC(Nc3ccc(F)cc3)C2)cc1F (configuration not stated)	65	2	-1	3
Cc1nc(NS(=O)(=O)c2ccccc2)sc1NC(=O)Nc1ccccc1	99*	3	1	3
CCc1nc(SCC(=O)Nc2ccc(N(C)C)cc2)n[nH]1	98*	-5	1	.
Cc1cccc(N=C2NC(=O)/C(=C/c3cccnc3)S2)c1C	-4	0	4	9
SMILES	ALR H2O2 inh	Cardio protect	NTR1 agonist	UBC9 SUMO inh
CC(=O)c1ccc(C(=O)Nc2nnc(-c3ccc(Cl)cc3)o2)cc1	-1	66*	-1	-16
COc1ccc(NC(=O)N2C[C@H]3CON(C)[C@H]3C[C@H]2c2ccc(N3CCCCC3)cc2)cc1	.	2	.	.
COc1ccc(N2CCN(Cc3nc(N)nc(N4CCCc5ccccc54)n3)CC2)cc1	87*	13	-2	9
CCc1ccc(O)c(CNCCNCc2cc(CC)ccc2O)c1	52	19	6	.
CCCCN1C(=O)C2Cc3c([nH]c4ccccc34)CN2C1=S (configuration not stated)	89*	0	0	-3
CCOC(=O)N1N=C(c2ccc(C)cc2)CC1(O)C(F)(F)F (configuration not stated)	-1	-10	1	-16
CN(C)c1ccc(/C=C/C(=O)c2ccc3c(c2)OCO3)cc1	99*	-17	-4	.
Cc1ccc(C)c(NC(=O)NNS(=O)(=O)c2ccc(C)c(C)c2)c1	85*	1	-1	5
